{"source": "PubChem BioAssay AID1030", "about": "(National Center for Advancing Translational Sciences (NCATS), 2008)", "note": "Screen size: about 220,000 compounds; about 16,000 (7.3%) were called active. Roughly 25% stayed inconclusive and do not appear here. What follows is part of a selection rich in actives, with near analogues and random picks from the rest. A number with no mark means an inactive call. Calls come from the whole dose curve; as a rule, active = well fitted inhibition curve with a large enough effect (not every such curve was filed as active); inconclusive = small, poorly fitted or top-dose-only effect, or another doubt; inactive = no such curve, though single readings can be large or run the other way. Potency is the fitted concentration of half-maximal effect.", "data": [{"target": "Aldehyde dehydrogenase 1A1 (Homo sapiens) (UniProt P00352)", "sequence (P00352 whole entry, looked up)": "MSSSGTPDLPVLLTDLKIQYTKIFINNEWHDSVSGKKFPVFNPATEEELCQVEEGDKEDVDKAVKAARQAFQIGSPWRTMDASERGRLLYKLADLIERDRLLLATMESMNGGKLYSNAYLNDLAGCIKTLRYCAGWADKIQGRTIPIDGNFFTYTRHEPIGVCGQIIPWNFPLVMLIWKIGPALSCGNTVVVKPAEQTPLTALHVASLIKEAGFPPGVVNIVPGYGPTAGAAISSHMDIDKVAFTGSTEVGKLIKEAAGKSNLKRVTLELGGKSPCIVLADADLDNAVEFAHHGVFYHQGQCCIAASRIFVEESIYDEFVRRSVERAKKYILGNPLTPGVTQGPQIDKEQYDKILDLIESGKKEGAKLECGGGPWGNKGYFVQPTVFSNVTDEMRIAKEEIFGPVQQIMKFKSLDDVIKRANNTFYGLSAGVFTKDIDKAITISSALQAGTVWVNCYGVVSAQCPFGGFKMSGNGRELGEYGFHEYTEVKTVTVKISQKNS", "assay": "qHTS Assay for Inhibitors of Aldehyde Dehydrogenase 1 (ALDH1A1);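 for activity, negative = inhibition: plate controls were no enzyme wells and a reference inhibitor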", "settings": "Purified ALDH1A1, NADH fluorescence, propionaldehyde substrate; series mostly up to 75.3 µM; activity, negative = inhibition: at the top concentration", "values": [{"smiles": "Cc1nn(CC(=O)N/N=C/c2ccc(F)cc2)c(C)c1[N+](=O)[O-]", "activity, negative = inhibition": "8.02%"}, {"smiles": "Cc1ccc(S(=O)(=O)NCC(=O)N(CC(=O)NC2CCCCC2)Cc2ccco2)cc1", "Potency": "17.8 µM (active)"}, {"smiles": "CCCCS(=O)(=O)N1C2=NC(C(=O)OC)=C(C(=O)OC)[C@@H]3N(Cc4ccccc4)c4ccccc4[C@]23C[C@H]1C(=O)OC", "activity, negative = inhibition": "1.36% [at 13.5 µM]"}, {"smiles": "COc1cc(N2C(=O)c3ccccc3C2=O)c(Cl)cc1C(=O)OCC(=O)N1CCOCC1", "activity, negative = inhibition": "-4.16%"}, {"smiles": "CCC1(CC)NC(=O)N(CC(=O)OCC(=O)NC(=O)c2ccccc2)C1=O", "activity, negative = inhibition": "-4.7%"}, {"smiles": "COC(=O)Cc1ccc(NC(=S)NCc2ccccc2)cc1", "activity, negative = inhibition": "1.73%"}, {"smiles": "COC(=O)N/N=C/c1ccc(/C=N/NC(=O)OC)cc1", "activity, negative = inhibition": "1.22%"}, {"smiles": "CCN1C(=O)N[C@@H](c2ccccc2)[C@H](C(C)=O)[C@H]1C", "activity, negative = inhibition": "7.43% [at 13.5 µM]"}, {"smiles": "Cc1ccc(S(=O)(=O)N(C)c2ccc(OCC(=O)NC3=NCCS3)cc2)cc1", "activity, negative = inhibition": "-3.62%"}, {"smiles": "CSc1nc(O)c(Cc2ccccc2)c(=O)[nH]1", "activity, negative = inhibition": "-0.847%"}, {"smiles": "Cc1c(O)cc(O)c2c(=O)c(-c3ccc(O)cc3)coc12", "Potency": "25.1 µM (active)"}, {"smiles": "CCC(=O)Nc1ccc2c(c1)nc(CCN1CCN(C)CC1)n2C", "activity, negative = inhibition": "10.7%"}, {"smiles": "O=[N+]([O-])c1ccc(N2CCSCC2)cc1O", "activity, negative = inhibition": "-9.62%"}, {"smiles": "NC(=O)C1=C[C@H](c2csc3ccccc23)C[C@H](OCc2ccc(CO)cc2)O1", "Potency": "8.91 µM (active)"}, {"smiles": "Cc1cccc(Oc2c([N+](=O)[O-])c(=O)n(C)c3ccccc23)c1", "Potency": "3.16 µM (active)"}, {"smiles": "O=C(CC1CCCCC1)Nc1c2c(nn1-c1ccc(F)cc1)CS(=O)(=O)C2", "Potency": "7.94 µM (active)"}, {"smiles": "Cc1cc([N+](=O)[O-])nn1CCCC(=O)Nc1cccnc1Cl", "activity, negative = inhibition": "5.05%"}, {"smiles": "COC(=O)C1=C(C)NC(=O)/C1=C/c1ccc(CNS(=O)(=O)c2ccc(C)cc2)o1", "activity, negative = inhibition": "-9.6%"}, {"smiles": "Cc1ccc(CN2CCN(Cc3ccccc3-c3ccco3)CC2CCO)o1", "note": "(stereo unspecified)", "activity, negative = inhibition": "8.18%"}, {"smiles": "COc1cc(NC(=O)CSc2nnc3ccc(-c4ccncc4)nn23)cc(OC)c1", "activity, negative = inhibition": "10.7%"}, {"smiles": "COc1ccc(CCNC(=O)c2cc3sccc3n2C)cc1OC", "activity, negative = inhibition": "-13.6%"}, {"smiles": "CCOC(=O)/C(C#N)=C/c1ccc(OCC(=O)Nc2ccccc2)c(OC)c1", "activity, negative = inhibition": "-10.2%"}, {"smiles": "O=C(Nn1cnc2ccccc2c1=O)c1ccccc1", "activity, negative = inhibition": "9.63%"}, {"smiles": "COC(=O)c1ccc(NC(=O)CSc2nnc(Cc3cccn3C)n2-c2ccc(F)cc2)cc1", "Potency": "22.4 µM (active)"}, {"smiles": "COC(=O)[C@@H]1CC[C@H](C)[C@@H](c2ccc(C)cc2)N1C(=O)c1ccc(/C=N/O[C@H](C)c2cn([C@@H]3COC[C@H]3O)nn2)cc1", "activity, negative = inhibition": "-3.19%"}, {"smiles": "Cc1nc(-c2ccc(Cl)cc2)sc1C(=O)CBr", "Potency": "12.6 µM (active)"}, {"smiles": "COc1ccc(/C=C/C2=CC(C)(C)NC(=S)N2)c(OC)c1", "Potency": "0.708 µM (active)"}, {"smiles": "CCOC(=O)c1cn(Cc2cccc(C)c2)nn1", "activity, negative = inhibition": "-9.64%"}, {"smiles": "COc1ccc2c(c1)O[C@@H](c1ccc3c(c1)OCO3)[C@H](OC(=O)NCCc1ccc(OC)c(OC)c1)C2=O", "activity, negative = inhibition": "-7.29%"}, {"smiles": "O=C(COC(=O)c1ccc[nH]c1=O)Nc1ccc2c(c1)OC(F)(F)O2", "activity, negative = inhibition": "8.44%"}, {"smiles": "CCCC(=O)N1CCc2[nH]c3ccccc3c2C1", "activity, negative = inhibition": "0.311%"}, {"smiles": "Cc1ccc(Cl)cc1NC(=S)N(CCN(C)C)Cc1cccs1", "activity, negative = inhibition": "1.93%"}, {"smiles": "COc1ccc(C2C(C(=O)N3CCN(c4ccc(OC)cc4)CC3)c3ccccc3C(=O)N2C)cc1", "note": "(stereo unspecified)", "activity, negative = inhibition": "8.86%"}, {"smiles": "COCc1c(C(=O)OCc2c(C)noc2C)oc2ccccc12", "activity, negative = inhibition": "-8.05%"}, {"smiles": "C=CCc1cccc2cc(C(=O)Nc3ccc(NC(C)=O)cc3)c(=O)oc12", "activity, negative = inhibition": "1.3%"}, {"smiles": "CCN(CC)CCN1C(=O)C(=O)/C(=C(/O)c2ccccc2)C1c1ccccc1F", "note": "(stereo unspecified)", "activity, negative = inhibition": "-1.33%"}, {"smiles": "CN1CCN(c2ccc(S(=O)(=O)Nc3ccccc3)cc2[N+](=O)[O-])CC1", "activity, negative = inhibition": "-5.79%"}, {"smiles": "CC(=O)Nc1cccc([N+](=O)[O-])c1", "activity, negative = inhibition": "2.07%"}, {"smiles": "CSc1sc(C(=O)NC(=O)NCc2cccnc2)c(C)c1-c1ccon1", "activity, negative = inhibition": "-1.45%"}, {"smiles": "O=C(NCc1ccccn1)c1cc(Br)ccc1Cl", "activity, negative = inhibition": "3.58%"}, {"smiles": "Cc1c(C=O)c2ccccc2n1CC(=O)O", "activity, negative = inhibition": "2.12%"}, {"smiles": "Cc1cccc(NC(=O)CSC(N)=O)c1C", "Potency": "7.08 µM (active)"}, {"smiles": "COC(=O)C1=C(C)N(c2ccc(C)cc2)/C(=C/c2ccc(O)cc2)C1=O", "activity, negative = inhibition": "1.55%"}, {"smiles": "Cc1nnc(SCCCn2c(N3CCCCC3)nc3c2c(=O)[nH]c(=O)n3C)s1", "Potency": "14.1 µM (active)"}, {"smiles": "CCCCOc1ccc(N(CC(=O)NC(C)C)C(=O)CCC(=O)Nc2ccccn2)cc1", "activity, negative = inhibition": "-2.58%"}, {"smiles": "Cc1nc(Cl)c2oc3ccccc3c2n1", "Potency": "inactive"}, {"smiles": "CCC(=O)Nc1cccc(NC(=O)CSc2nnc(-c3ccc(NS(C)(=O)=O)cc3)n2C)c1", "activity, negative = inhibition": "5.23%"}, {"smiles": "COc1ccc(OC)c(NC(=O)N[C@H](Cc2ccccc2)C(=O)NN)c1", "activity, negative = inhibition": "0.169%"}, {"smiles": "CCOC(=O)c1ccc(NC2Nc3cc(C)nn3S2)cc1", "note": "(stereo unspecified)", "Potency": "12.6 µM (active)"}, {"smiles": "O=C(NC1CC1)c1ccc(-c2ccccc2)cc1", "activity, negative = inhibition": "-5.59%"}, {"smiles": "CC(=O)c1sc(NC(=O)CCCOc2ccccc2C)nc1C", "activity, negative = inhibition": "18.5%"}]}]}
